# In PubChem BioAssay (NCI):
# Values joined by “and” are separate entries in the source; they are usually repeats but may differ in a detail not shown here. Equal values may be shown once. The panel holds about 79,000 compounds, 15% with a hit somewhere; the sample as a whole holds those more often. A number with no mark means an inactive call. Active and inactive are the calls of the source. Rule as the data show it: active = growth inhibition above about 70%; inactive = the rest.
# How the values were obtained:
# [1] = NCI Yeast Anticancer Drug Screen. Data for the rad50 strain (AID 155);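 also: 0% = growth of vehicle-only cultures of the same strain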; conditions: S. cerevisiae rad50 strain growth inhibition, active compounds read high
# Procedure, shortened: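 Inhibition values express reduced yeast growth in compound-treated cultures relative to vehicle-treated controls.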
# [2] = NCI Yeast Anticancer Drug Screen. Data for the mec2-1 strain (AID 157); conditions: S. cerevisiae mec2-1 strain, active compounds read high
# Procedure, shortened: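 Growth inhibition is read against vehicle-treated controls after compound exposure of the mec2-1 yeast strain, which is defective in DNA damage repair or cell cycle control.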
# [3] = NCI Yeast Anticancer Drug Screen. Data for the sgs1 mgt1 strain (AID 161);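 also: 0% = growth of cultures given vehicle only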; conditions: S. cerevisiae sgs1 mgt1 strain, active compounds read high
# Procedure, shortened: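 This yeast growth screen uses a strain with defined DNA-repair lesions; compound-treated growth is compared with vehicle-treated growth.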
# [4] = NCI Yeast Anticancer Drug Screen. Data for the cln2 rad14 strain (AID 165);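 also: 0% = growth equal to vehicle treated cultures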; conditions: S. cerevisiae cln2 rad14 strain, active compounds read high
# Procedure, shortened: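 Growth inhibition, relative to vehicle-treated controls, is the read-out. The test organism is a yeast strain with defined genetic alterations, cln2 rad14.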
# [5] = NCI Yeast Anticancer Drug Screen. Data for the bub3 strain (AID 167); conditions: S. cerevisiae bub3 mutant strain, active compounds read high
# Procedure, shortened: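 Steps: expose the mutant yeast strain to compound; grow alongside vehicle-treated cultures; measure growth; express inhibition against the vehicle cultures.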
# [6] = NCI Yeast Anticancer Drug Screen. Data for the mlh1 rad18 strain (AID 175); conditions: S. cerevisiae mlh1 rad18 strain growth inhibition, active compounds read high
# Procedure, shortened: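 Cells of a genetically altered yeast strain, deficient in DNA damage repair, were treated with compound. Their growth was then compared with that of vehicle-treated cultures to give inhibition.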
# [7] = at 5.0 µM (retest, dose inferred, filed as 0.5)
# [8] = at 50.0 µM (retest, dose inferred, filed as 5.0)
SMILES,"growth inhibition [1, 7]","growth inhibition [1, 8]",growth inhibition ([1]; at 50.0 µM),"growth inhibition [2, 7]","growth inhibition [2, 8]",growth inhibition ([2]; at 50.0 µM),"growth inhibition [3, 7]","growth inhibition [3, 8]",growth inhibition ([3]; at 50.0 µM),"growth inhibition [4, 7]","growth inhibition [4, 8]",growth inhibition ([4]; at 50.0 µM),"growth inhibition [5, 7]","growth inhibition [5, 8]",growth inhibition ([5]; at 50.0 µM),"growth inhibition [6, 7]","growth inhibition [6, 8]",growth inhibition ([6]; at 50.0 µM)
S=P(S)(Oc1ccccc1)Oc1ccccc1,-10%,25%,56%,-18%,18%,77.7% (active),1%,17%,40.4%,-11%,20%,92.9% (active),-4%,38%,75.2% (active),-12%,10%,90.2% (active)
Oc1cc[c]([Hg][Cl])cc1,99% (active),99% (active),99.5% (active) and 100% (active),100% (active),100% (active),99.5% (active) and 99.7% (active),100% (active),99% (active) and 100% (active),99.1% (active) and 100% (active),99% (active),99% (active),98.2% (active) and 99.5% (active),99% (active) and 100% (active),99% (active) and 100% (active),99.6% (active) and 99.7% (active),99% (active),99% (active),99.2% (active) and 99.3% (active)
CC(C)(C)[CH2][Hg][Cl],100% (active),100% (active),99.7% (active),100% (active),100% (active),99.5% (active),100% (active),99% (active),99.5% (active),100% (active),99% (active),98.7% (active),100% (active),100% (active),99.5% (active),99% (active),99% (active),99.5% (active)
CCOC(=O)C1=C(C)NC(=O)NC1c1ccc(N(CCCl)CCCl)cc1Cl (centres undefined),6%,78% (active),38.6%,46%,59%,44.1%,-3%,34%,24.9%,-8%,74% (active),-10.8%,13%,97% (active),92.6% (active),3%,88% (active),78.5% (active)
CCC[CH2][Sn]([CH2]CCC)([S]C1=NCCS1)[S]C1=NCCS1,96% (active),96% (active),90.7% (active),97% (active),97% (active),90.7% (active),97% (active),97% (active),90.9% (active),95% (active),95% (active),89.7% (active),95% (active),95% (active),88.3% (active),96% (active),96% (active),86.5% (active)
O=[N+]([O-])c1ccc(C=Cc2ccc(C(F)(F)F)cc2)cc1.[C-]#[O+].[C-]#[O+].[C-]#[O+].[Cr],2%,67%,29%,0%,51%,55.8%,17%,60%,72.5% (active),-22%,60%,26.6%,0%,75% (active),73.2% (active),12%,72% (active),73.9% (active)
COC(=O)C(Cl)(Br)CCl (centres undefined),13%,85% (active),68.5%,6%,86% (active),79.7% (active),4%,49%,42.1%,3%,65%,12.3%,9%,95% (active),43%,8%,81% (active),38.7%
CSCCl,3%,51%,88.2% (active),3%,73% (active),94.5% (active),4%,86% (active),90% (active),11%,97% (active),88.8% (active),0%,75% (active),97.6% (active),-6%,95% (active),95% (active)
CCC1(O)CC(OC2CC(N(C)C)C(OC3CC4OC5CC(=O)C(C)OC5OC4C(C)O3)C(C)O2)c2c(cc3c(c2O)C(=O)c2c(O)ccc(O)c2C3=O)C1C(=O)OC (centres undefined),88% (active) and 93% (active),97% (active) and 98% (active),89.9% (active) and 87.5% (active) and 91.9% (active),71% (active) and 96% (active) and 95% (active),98% (active),90% (active) and 89.7% (active) and 92% (active),89% (active) and 79% (active) and 93% (active),98% (active) and 97% (active),91% (active) and 90% (active),73% (active) and 85% (active) and 86% (active),96% (active) and 97% (active),88% (active) and 87.9% (active) and 91.4% (active),93% (active) and 92% (active),98% (active) and 97% (active),88.6% (active) and 87.2% (active) and 84.8% (active),92% (active) and 96% (active) and 94% (active),97% (active) and 96% (active) and 98% (active),89.8% (active) and 86% (active) and 89.9% (active)
CC/C(=C\c1ccc(Cl)cc1)[N+](=O)[O-],34%,99% (active),13.1%,12%,99% (active),-3.1%,14%,99% (active),53.1%,7%,99% (active),-5.45%,25%,99% (active),4.95%,13%,99% (active),8.15%
CCCCCCCCCCCCNCCc1ccccc1,99% (active),99% (active),98.2% (active),99% (active),98% (active),98.8% (active),99% (active),98% (active),98.9% (active),99% (active),98% (active),98% (active),99% (active),98% (active),98.2% (active),99% (active),98% (active),98.8% (active)
ClCc1nc2ccccc2[nH]1,10%,88% (active),88.7% (active),4%,45%,20.5%,18%,83% (active),83.5% (active),-1%,77% (active),60%,-9%,1%,-31.9%,14%,82% (active),74.7% (active)
O=c1oc2ccccc2c(O)c1C(c1ccco1)c1c(O)c2ccccc2oc1=O,11%,22%,79% (active),13%,24%,79.2% (active),-6%,43%,44.2%,16%,28%,41.5%,9%,56%,34.2%,9%,19%,27.5%
C[C@]12CC/C(=N\NC(=O)c3ccncc3)C[C@@H]1CC[C@@H]1[C@@H]2CC[C@]2(C)[C@@H](O)CC[C@@H]12,0%,52%,68.9%,5%,54%,29.1%,13%,65%,77.3% (active),6%,8%,66.8%,2%,37%,35%,10%,46%,59.1%
CN(CCO)CCO,18%,86% (active),6.55% and -12.4%,3%,26%,7.5% and 36.6%,5%,43%,-0.35% and 15.9%,1%,21%,-8.05% and 58.9%,1%,6%,-9.75% and 30.8%,10%,38%,-11.8% and 21.9%
O=C(c1ccccc1)c1c(CC(O)c2ccncc2)n(C(=O)c2ccccc2)c2ccccc12 (centres undefined),18%,95% (active),94% (active),-2%,96% (active),92.5% (active),8%,97% (active),92.2% (active),18%,96% (active),82.7% (active),-3%,98% (active),92.2% (active),19%,95% (active),93.8% (active)
O=[N+]([O-])c1csc([N+](=O)[O-])c1,99% (active),99% (active),99.3% (active),97% (active),99% (active),99.7% (active),95% (active),99% (active),99.5% (active),75% (active),99% (active),98.8% (active),89% (active),99% (active),99.2% (active),99% (active),99% (active),99.3% (active)
CC1CCS(=O)(=O)CC1.[Cl][Hg][Cl],98% (active),99% (active),99.6% (active),99% (active),99% (active),99.6% (active),99% (active),99% (active),99.6% (active),99% (active),99% (active),99.3% (active),99% (active),99% (active),99.5% (active),99% (active),99% (active),99.5% (active)
